SMILES strings stand for the structures. Where a name gives a salt, the structure may show the parent alone. ± gives the standard deviation of the averaged measurements.

This assay has as its system E. coli TESEC Mtb Alr. Description: growth (OD600 after 10 h); higher = more growth (less inhibition). Particulars: arabinose 1000000 nM; compound 0.1 mM; raw OD600 reference: median of DMSO wells 0.193, cell-free background 0.041. The method, then:
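TESEC Mtb Alr E. coli, or the Alr+ wild-type control, in 384-well plates with Prestwick library compounds at 0.1 mM and 1% DMSO, across arabinose induction levels of 1E3 to 1E7 nM. Growth is read as OD600 after 10 h at 37 °C in triplicate biological replicates.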
`CC(=O)Oc1cccc2c1C(=O)c1c(OC(C)=O)cc(C(=O)O)cc1C2=O` [Diacerein] came in with a growth of 0.0904 ± 0.0041.

Take `COc1ccc(-c2cc(=S)ss2)cc1` [Anethole-trithione]: the growth was determined as 0.12 ± 0.026.

`O=C(O)Cc1ccccc1Nc1c(Cl)cccc1Cl` [Diclofenac sodium]: the growth stood at 0.103 ± 0.004.

As to `CCN1CCC[C@H]1CNC(=O)c1c(O)c(Cl)cc(Cl)c1OC` [Raclopride], the growth was 0.107 ± 0.0082.

In turn, `COc1ccc(C[C@@H]2c3cc(OC)c(OC)cc3CC[N@+]2(C)CCC(=O)OCCCCCOC(=O)CC[N@@+]2(C)CCc3cc(OC)c(OC)cc3[C@H]2Cc2ccc(OC)c(OC)c2)cc1OC` [Cisatracurium besylate] yielded a growth of 0.119 ± 0.0042.

Turning to `CN(C)CCOC(=O)C(c1ccccc1)C1(O)CCCC1` (centres undefined) [Cyclopentolate hydrochloride], the growth was 0.19 ± 0.018.

The compound `CCCCOc1ccc(C(=O)CCN2CCCCC2)cc1` [Dyclonine hydrochloride] showed a growth of 0.143 ± 0.0049.

As to `CC[C@H]1OC(=O)[C@H](C)[C@@H](O[C@H]2C[C@@](C)(OC)[C@@H](O)[C@H](C)O2)[C@H](C)[C@@H](O[C@@H]2O[C@H](C)C[C@H](N(C)C)[C@H]2O)[C@](C)(O)C[C@@H](C)/C(=N\OCOCCOC)[C@H](C)[C@@H](O)[C@]1(C)O` [Roxithromycin], the growth came to 0.04023 ± 0.00015.

On to `CCOC(=O)O[C@]1(C(=O)OCCl)CC[C@H]2[C@@H]3CCC4=CC(=O)C=C[C@]4(C)[C@H]3[C@@H](O)C[C@@]21C` [Loteprednol etabonate], for which the growth is 0.114 ± 0.01.

Consider `c1ccc2c(CC3=NCCN3)cccc2c1` [Naphazoline hydrochloride], for which the growth worked out at 0.189 ± 0.0029.

Regarding `O=C(N/N=C/c1ccc([N+](=O)[O-])o1)c1ccc(O)cc1` [Nifuroxazide], the growth worked out at 0.0664 ± 0.0028.

Regarding `COCCOC(=O)C1=C(C)NC(C)=C(C(=O)OC/C=C/c2ccccc2)C1c1cccc([N+](=O)[O-])c1` (centres undefined) [Cilnidipine], the growth was 0.14 ± 0.015.

`CCN(CC)CCOC(=O)c1ccc(N)cc1` [Procaine hydrochloride] returned a growth of 0.193 ± 0.0097.

For the compound `COc1cccc(N(C)C(=S)Oc2ccc3c(c2)CCCC3)n1` [Liranaftate], the growth came to 0.1202 ± 0.0011.

Regarding `CC(C)(Sc1cc(C(C)(C)C)c(O)c(C(C)(C)C)c1)Sc1cc(C(C)(C)C)c(O)c(C(C)(C)C)c1` [Probucol], the growth is 0.172 ± 0.0035.

`C[C@@H]1[C@H](O)[C@@H](C)/C=C/C=C/C=C/C=C/C=C/C=C/C=C/[C@H](O[C@@H]2O[C@H](C)[C@@H](O)[C@H](N)[C@@H]2O)C[C@@H]2O[C@](O)(C[C@@H](O)C[C@@H](O)[C@H](O)CC[C@@H](O)C[C@@H](O)CC(=O)O[C@H]1C)C[C@H](O)[C@H]2C(=O)O` [Amphotericin B] came in with a growth of 0.182 ± 0.0098.

`C[C@@H](O)[C@H]1C(=O)N2C(C(=O)O)=C(S[C@@H]3CN[C@H](C(=O)N(C)C)C3)[C@H](C)[C@H]12` [Meropenem]: the growth came to 0.0817 ± 0.0057.

Take `CC1CCc2cc(F)cc3c(=O)c(C(=O)O)cn1c23` (centres undefined) [Flumequine]: the growth amounted to 0.0416 ± 0.0004.

In the case of `O=C1CC2(CCCC2)CC(=O)N1CCCCN1CCN(c2ncccn2)CC1` [Buspirone hydrochloride], the growth stood at 0.198 ± 0.011.

As to `CC[C@]12CCCN3CCc4c(n(c5ccccc45)[C@@](O)(C(=O)OC)C1)[C@@H]32` [Vincamine], the growth stood at 0.173 ± 0.0043.

As to `N#CC(c1ccc(Cl)cc1)c1c(Cl)cc(-n2ncc(=O)[nH]c2=O)cc1Cl` (centres undefined) [Diclazuril], the growth was found to be 0.0405 ± 0.00045.

`CCOC(=O)[C@H](CCc1ccccc1)N[C@H]1CCc2ccccc2N(CC(=O)O)C1=O` [Benazepril HCl] showed a growth of 0.173 ± 0.0047.

In the case of `C[C@H](CCC(=O)O)[C@H]1CC[C@H]2[C@@H]3[C@H](O)C[C@@H]4C[C@H](O)CC[C@]4(C)[C@H]3CC[C@]12C` [Chenodiol], the growth turned out to be 0.146 ± 0.0057.

Compound `CC(=O)CC(c1ccccc1)c1c(O)c2ccccc2oc1=O` (centres undefined) [Warfarin] yielded a growth of 0.15 ± 0.0059.

In the case of `O=C1CN(/N=C/c2ccc(-c3ccc([N+](=O)[O-])cc3)o2)C(=O)N1` [Dantrolene sodium salt], the growth was found to be 0.105 ± 0.0026.

`Nc1nc2c(ncn2COC(CO)CO)c(=O)[nH]1` [Ganciclovir]: the growth was determined as 0.183 ± 0.003.

`Cc1ccc(C(=O)c2cc(O)c(O)c([N+](=O)[O-])c2)cc1` [Tolcapone] gave a growth of 0.04313 ± 0.00042.

In turn, `Fc1ccc([C@@H]2CCNC[C@H]2COc2ccc3c(c2)OCO3)cc1` [Paroxetine Hydrochloride] registered a growth of 0.05573 ± 0.00035.

`COc1ccc(CN2CCN(C(c3ccc(F)cc3)c3ccc(F)cc3)CC2)c(OC)c1OC` [Lomerizine hydrochloride] came in with a growth of 0.05757 ± 0.00049.

With `C[C@@H]1C[C@H]2[C@@H]3CCC4=CC(=O)C=C[C@]4(C)[C@@]3(Cl)[C@@H](O)C[C@]2(C)[C@@]1(OC(=O)c1ccco1)C(=O)CCl` [Mometasone furoate], the growth was found to be 0.0878 ± 0.0027.

Regarding `Cc1cccc(Nc2ccncc2S(=O)(=O)NC(=O)NC(C)C)c1` [Torsemide], the growth was found to be 0.17 ± 0.0046.

Consider `COc1nc(C)nc(Cl)c1NC1=NCCN1` [Moxonidine], for which the growth was found to be 0.187 ± 0.0025.

Compound `NC(=O)c1cccnc1` [Nicotinamide] registered a growth of 0.238 ± 0.014.

In turn, `NCCCC(O)(P(=O)(O)O)P(=O)(O)O` [Alendronate sodium] returned a growth of 0.178 ± 0.0032.

`NNC(=O)c1ccncc1` [Isoniazid] had a growth of 0.186 ± 0.007.

`CC(C)OC(=O)C(C)(C)Oc1ccc(C(=O)c2ccc(Cl)cc2)cc1` [Fenofibrate]: the growth was 0.0897 ± 0.0018.

With `CCC[C@@H]1C[C@@H](C(=O)N[C@@H]([C@H]2O[C@H](SC)[C@H](O)[C@@H](O)[C@H]2O)[C@@H](C)O)N(C)C1` [Lincomycin hydrochloride], the growth came to 0.0692 ± 0.0033.

In turn, `CS(=O)(=O)OCCCCOS(C)(=O)=O` [Busulfan] had a growth of 0.184 ± 0.0057.

For the compound `CC[C@H]1OC(=O)C[C@@H](O)[C@H](C)[C@@H](O[C@@H]2O[C@H](C)[C@@H](O[C@H]3C[C@@](C)(O)[C@@H](O)[C@H](C)O3)[C@H](N(C)C)[C@H]2O)[C@@H](CC=O)C[C@@H](C)C(=O)/C=C/C(C)=C/[C@@H]1CO[C@@H]1O[C@H](C)[C@@H](O)[C@@H](OC)[C@H]1OC` [Tylosin], the growth is 0.03953 ± 0.00032.

The values above are taken from the supplement of paper PMC9262897, “Low-cost anti-mycobacterial drug discovery using engineered E. coli” (Nature Communications, 2022).
